Assay results published in PubChem BioAssay AID1274 (Emory University Molecular Libraries Screening Center, 2008).
In all, about 220,000 compounds went through this assay and about 1,100 (0.5%) were called active.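 The calls were made as follows: active = inhibition above about 30% (limit read from the data); inactive = the rest.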 The full list was thinned out, with actives kept by preference.

What follows are compounds tested against Neutrophil cytosol factor 1 (Homo sapiens) (UniProt P14598) (assay: blockers of p47phox binding to p22phox – biochemical, uHTS, NADPH oxidase regulatory subunit, primary screen (AID 1274;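 also: 0% = p47phox with labelled peptide and 100% = labelled peptide alone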)). Details: p47phox/p22phox peptide binding, fluorescence polarization, 2 h; at 24.7 µM; stronger effect = higher value.
Sequence of Neutrophil cytosol factor 1 (Homo sapiens) (P14598 whole entry, looked up): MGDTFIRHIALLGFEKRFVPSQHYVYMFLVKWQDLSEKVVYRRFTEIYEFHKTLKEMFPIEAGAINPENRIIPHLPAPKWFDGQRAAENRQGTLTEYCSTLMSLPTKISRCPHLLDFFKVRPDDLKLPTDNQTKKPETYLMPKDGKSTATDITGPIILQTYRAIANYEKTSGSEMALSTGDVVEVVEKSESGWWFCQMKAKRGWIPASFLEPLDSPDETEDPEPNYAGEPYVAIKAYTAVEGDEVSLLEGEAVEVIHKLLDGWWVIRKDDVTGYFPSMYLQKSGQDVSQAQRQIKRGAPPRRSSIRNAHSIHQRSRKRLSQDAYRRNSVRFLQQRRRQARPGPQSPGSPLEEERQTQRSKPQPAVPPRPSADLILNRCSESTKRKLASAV

inhibition, active:
COC(=O)CSc1nccc(-c2cccs2)n1 57.9%
CCCCN=C1C([N+](=O)[O-])=CC=C2C1=NC1(CCCCC1)N2O 103%
CCc1ccc(-c2nn(-c3ccccc3)cc2CSC(=N)N)cc1 51%
Oc1ccc(CNc2ccccc2O)cc1 72.8%
COCCOC(=O)c1sc(=S)n(CCOC)c1N 46.2%
Cc1ccc(S(=O)(=O)N(CC(=O)NN=C2CCN(C)CC2)c2ccc(F)cc2)cc1 37.2%
O=C(NCCCN1CCCCCC1)c1ccc(N2CCCC2=O)cc1 31.1%
Oc1ccc2ccccc2c1N=Nc1nccs1 59.9%
COc1ccccc1C1/C(=C(/O)c2ccc(OC(C)C)cc2)C(=O)C(=O)N1c1cc(C)on1 (centres undefined) 54.4%
CCOC(=O)C1CCN(c2ncnc3c2oc2ccc(Br)cc23)CC1 48.6%
CC(=O)NCCc1ccc(S(=O)(=O)N(C)C2CCS(=O)(=O)C2)cc1 (centres undefined) 32.2%

inhibition, inactive:
O=C(CN1C(=O)/C(=C\c2ccc(C(F)(F)F)cc2)Sc2ccccc21)NCc1ccco1 -2.69%
CCc1ccccc1NC(=O)CSc1nnc(CCNC(=O)OC(C)(C)C)o1 -6.69%
CCCN(c1ccc(C)cc1)c1nc(=O)c2cccnc2s1 3.57%
CCN(CC)CCn1cnc2c1c(=O)n(CCOC(=O)c1cc(OC)c(OC)c(OC)c1)c(=O)n2C -17%
CCCc1c(C(=O)O)cnn1-c1ccc(Cl)cc1 -1.8%
CCc1ccc(C2C(C#N)=C(N)N(N(C)C)C3=C2C(=O)CCC3)s1 (centres undefined) -16.9%
CCCNC(=S)N1CCCC(c2nc3ccccc3[nH]2)C1 (centres undefined) -3.87%
CCOc1ccc(-n2c(O)c(/C=N/Nc3nnc(C)c(=O)[nH]3)c3ccccc3c2=O)cc1 -44.3%
Cc1ccc(S(=O)(=O)NNC(=S)NC(C)(C)C)cc1 -8.25%
COc1ccc(-c2noc(-c3cccc(OC)c3OC)n2)cc1OC -9.37%
CCOC(=O)N1CCN(C(c2cccnc2)c2ccc3cccnc3c2O)CC1 (centres undefined) 6.02%
CC(C)Oc1ccc(CC(=O)NNC(=S)Nc2ccc(Br)cc2)cc1 -4.65%
Oc1ccc(N=Nc2nccs2)c(O)c1 -48.9%
Cc1cc(C)n(Cc2cnc(N3CCOCC3)s2)n1 -9.55%
COc1ccc(C(=O)N(Cc2ccc(N(C)C)cc2)C2CCS(=O)(=O)C2)cc1 (centres undefined) -10.9%
Oc1c(C=Nc2cccc3nsnc23)ccc2ccccc12 -51.3%
NC(N)=N/N=C/c1ccc(Cl)c([N+](=O)[O-])c1 3.52%
NNc1nc2c(Cl)cccc2s1 -5.57%
CN(C)c1nc(=Nc2cccc(Cl)c2)ss1 -21.8%
CCOC(=O)C1(O)CC(C)=NN1C(=O)c1cccc(Br)c1 (centres undefined) -4.11%
Cc1ccnc(N2CCC(C(=O)NC3CCCCCC3)CC2)n1 -2.85%
CC1=C/C(=N\S(=O)(=O)c2ccccc2)C(C(C)C)=CC1=O -6.28%
O=C(Cc1c(F)cccc1Cl)Nc1ncc([N+](=O)[O-])s1 -2.51%
Cc1cc(C)c2nc(-c3ccco3)cc(C(=O)O)c2c1 -9.96%
COC(=O)c1sc(NC(=S)NC(=O)c2ccc(C)cc2)nc1C -24.1%
Cc1ccc(Nc2nc(Cl)c(C=O)s2)cc1 -45%
COCCN(C(=O)C(C)C)c1nnc(-c2ccc(C(C)(C)C)cc2)s1 -3.33%
COc1cc(OC)cc(C(=O)OCC(=O)Nc2sccc2C(N)=O)c1 -13.4%
CC(C)OCCCNc1nc2c(c(=O)n(Cc3ccccc3F)c(=O)n2C)n1C -4.4%
COC(=O)CN1C(=O)N/C(=C/c2ccc(OC)c(C)c2OC)C1=O 5.97%
COc1cccc(OCC(=O)NNC(=O)c2cnccn2)c1 -5.83%
COc1ccc(CNC(=O)CCC(=O)Nc2nnc(C(C)C)s2)cc1 -6.23%
CCNC(=O)CN(c1ccc(C)cc1)S(=O)(=O)c1ccc(SC)cc1 -7.61%
COc1cc(OC)cc(-c2nc3ccccc3c(=O)n2NC(=O)c2cccnc2Cl)c1 -17.9%
O=C1/C(=C/c2coc3ccc(O)cc3c2=O)SC(=S)N1c1ccccc1 -31.6%
Cc1cccc(C)c1NC(=O)C1(N(C(=O)c2ccccn2)c2ccc(O)cc2)CCCCC1 -4.76%
Cc1cc(C)cc(OCC(=O)Nc2ccc(S(=O)(=O)Nc3ccccn3)cc2)c1 -4.16%
CC(C)N(C(=O)Cn1cc(SCC(=O)N2CCCC2)c2ccccc21)C(C)C -1.84%
